Screening data deposited in PubChem by several laboratories.
TcdB GH inh: inhibitors of Clostridioides difficile toxin B glycohydrolase | P18177 | TcdB glycohydrolase enzymatic assay, plate reader | inhibition, % at 9.99 µM | 0.24% of 350,000 active | AID 652162; in the data active = inhibition above about 10%
Target sequence (P18177 whole entry, looked up): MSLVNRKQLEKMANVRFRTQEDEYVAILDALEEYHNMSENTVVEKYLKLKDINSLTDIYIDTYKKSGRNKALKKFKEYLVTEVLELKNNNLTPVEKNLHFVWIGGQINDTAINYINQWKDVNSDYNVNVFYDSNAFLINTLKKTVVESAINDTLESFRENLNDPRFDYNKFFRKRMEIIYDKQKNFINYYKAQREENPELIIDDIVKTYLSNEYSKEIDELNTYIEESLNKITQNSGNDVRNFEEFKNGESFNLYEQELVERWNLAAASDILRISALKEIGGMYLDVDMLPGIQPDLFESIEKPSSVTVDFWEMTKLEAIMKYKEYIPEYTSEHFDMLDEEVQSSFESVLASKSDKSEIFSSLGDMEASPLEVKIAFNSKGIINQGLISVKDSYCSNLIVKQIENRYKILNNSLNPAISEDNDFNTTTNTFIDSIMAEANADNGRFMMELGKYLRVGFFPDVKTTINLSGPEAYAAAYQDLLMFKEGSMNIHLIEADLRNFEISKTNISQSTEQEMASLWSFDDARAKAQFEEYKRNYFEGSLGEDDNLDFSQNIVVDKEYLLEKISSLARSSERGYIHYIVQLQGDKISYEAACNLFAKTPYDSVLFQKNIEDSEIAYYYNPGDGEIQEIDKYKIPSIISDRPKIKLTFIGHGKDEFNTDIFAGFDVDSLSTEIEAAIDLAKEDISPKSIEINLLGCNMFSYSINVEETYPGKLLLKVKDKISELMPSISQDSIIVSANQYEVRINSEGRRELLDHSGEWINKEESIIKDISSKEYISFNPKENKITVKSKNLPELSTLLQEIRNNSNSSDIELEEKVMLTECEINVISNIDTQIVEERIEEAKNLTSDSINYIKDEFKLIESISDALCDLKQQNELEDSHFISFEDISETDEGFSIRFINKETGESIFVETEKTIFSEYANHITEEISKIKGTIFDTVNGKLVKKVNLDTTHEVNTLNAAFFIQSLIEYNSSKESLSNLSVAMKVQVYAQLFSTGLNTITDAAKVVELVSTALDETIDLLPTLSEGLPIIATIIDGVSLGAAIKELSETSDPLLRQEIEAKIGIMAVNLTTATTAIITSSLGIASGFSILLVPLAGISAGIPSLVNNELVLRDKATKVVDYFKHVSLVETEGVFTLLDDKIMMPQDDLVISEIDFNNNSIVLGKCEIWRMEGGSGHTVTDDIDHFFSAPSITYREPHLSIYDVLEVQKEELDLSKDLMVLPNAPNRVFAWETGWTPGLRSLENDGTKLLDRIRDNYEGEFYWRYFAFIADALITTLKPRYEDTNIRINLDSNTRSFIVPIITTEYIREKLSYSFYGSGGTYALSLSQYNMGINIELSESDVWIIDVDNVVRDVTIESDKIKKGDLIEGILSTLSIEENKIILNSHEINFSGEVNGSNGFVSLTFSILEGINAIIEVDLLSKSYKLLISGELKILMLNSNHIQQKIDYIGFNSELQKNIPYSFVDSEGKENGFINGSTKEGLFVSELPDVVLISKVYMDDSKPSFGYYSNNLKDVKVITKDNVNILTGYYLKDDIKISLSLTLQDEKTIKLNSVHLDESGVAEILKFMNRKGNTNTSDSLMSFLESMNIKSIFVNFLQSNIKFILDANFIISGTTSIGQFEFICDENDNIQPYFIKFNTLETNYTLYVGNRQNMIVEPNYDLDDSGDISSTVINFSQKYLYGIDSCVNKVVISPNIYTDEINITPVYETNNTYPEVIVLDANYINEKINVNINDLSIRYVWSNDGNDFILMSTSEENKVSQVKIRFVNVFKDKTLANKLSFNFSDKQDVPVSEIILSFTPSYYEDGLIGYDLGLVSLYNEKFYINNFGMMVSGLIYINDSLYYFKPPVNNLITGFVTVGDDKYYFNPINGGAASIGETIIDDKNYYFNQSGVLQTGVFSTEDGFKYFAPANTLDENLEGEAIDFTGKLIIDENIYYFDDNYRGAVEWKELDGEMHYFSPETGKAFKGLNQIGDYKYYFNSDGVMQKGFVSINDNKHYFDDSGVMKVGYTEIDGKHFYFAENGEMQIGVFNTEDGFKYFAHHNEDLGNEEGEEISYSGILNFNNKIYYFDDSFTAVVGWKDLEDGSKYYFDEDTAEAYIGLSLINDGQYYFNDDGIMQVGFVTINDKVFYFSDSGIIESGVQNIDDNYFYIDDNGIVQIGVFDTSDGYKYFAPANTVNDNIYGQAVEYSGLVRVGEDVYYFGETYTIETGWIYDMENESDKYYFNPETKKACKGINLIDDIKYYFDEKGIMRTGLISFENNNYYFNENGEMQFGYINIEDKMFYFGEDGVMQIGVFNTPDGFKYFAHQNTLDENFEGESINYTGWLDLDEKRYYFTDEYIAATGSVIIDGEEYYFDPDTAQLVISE
Vc quorum ag: inducers of Vibrio cholerae quorum light production without autoinducers. activation, % at 18.7 µM. 0.16% of 350,000 active. V. cholerae BH1578 lux reporter, luminescence, 6 h; in the data active = activation mostly above about 9.7%, no sharp cut-off
Sa ugtP lethal: compounds lethal to S. aureus RN4220 ugtP deletion mutant. OD600 growth, 16 h. growth inhibition, % (no concentration beside the values). 0.54% of 330,000 active. AID 1259309; in the data active = growth inhibition above about 68%;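 note: plate controls were untreated wells for no effect and antibiotic for full effect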
Sa RN4220 lethal: S. aureus RN4220 growth inhibition; OD600, 16 h; 0.33% of 330,000 active; inhibition, % (no concentration beside the values); in the data active = inhibition above about 85%;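 note: plate controls were untreated cells for no effect and reference antibiotic for full effect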
* = called active by the depositor; i = inactive; x = no result shown; + = active, no number. The list is not random: actives were taken first. Their share in the collection is about 0.67%.

SMILES	TcdB GH inh	Vc quorum ag	Sa ugtP lethal	Sa RN4220 lethal
CC1CN(C(C)CO)C(=O)c2cccc(NS(=O)(=O)c3ccc(F)cc3)c2OC1CN(C)C(=O)NC1CCCCC1 (stereo not given)	x	x	-7	6
COc1ccccc1-c1cc(C(F)(F)F)nc(N2CCCC2)n1	x	i	86*	5
CC(=O)Nc1ccc(SCC(C)CN2CCC(C(C)(C)C)CCC2=O)cc1 (stereo not given)	x	x	-15	4
COc1ccc(C(=O)Nc2ccc3c(c2)C(=O)N(C)[C@@H]2CC[C@H](CC(=O)NCC4CC4)O[C@H]2CO3)cc1	16*	x	x	x
O=C1NC(=S)S/C1=C\c1cc(Cl)ccc1Cl	-11	-4	100*	100*
CNc1nc(C23CC4CC(CC(C4)C2)C3)cs1	12*	2	1	9
O=C1C(=O)N(CCN2CCOCC2)C(c2cccnc2)C1=C(O)c1ccc(Cl)cc1 (stereo not given)	x	x	0	4
Cc1oc2c(c1C(=O)c1ccc(Cl)cc1)C(=O)C(=O)c1ccccc1-2	x	1	x	x
O=C(Nc1ccccc1C(=O)Nc1nnc(C(F)(F)F)s1)c1ccccc1Cl	4	0	90*	88*
O=C1/C(=C\c2cc([N+](=O)[O-])ccc2O)SC(=S)N1Cc1ccc(Cl)cc1	6	0	65	88*
CCCCC1CNCCN1CCc1cccc2ccccc12 (stereo not given)	x	x	0	0
CCn1cc(C(=O)O)c(=O)c2cc(F)c(N3CCN(C(=S)Nc4ccccc4OC)CC3)cc21	2	i	99*	99*
Cn1cc(C(=O)C(=O)NC2CCCCC2)c2ccccc21	2	80*	8	4
CC(Sc1nccn1C)C(=O)c1c(N)n(C)c(=O)n(C)c1=O (stereo not given)	24*	-1	0	2
Cc1ccc(C(=O)N2CCN(c3ccc(NC(=S)NC(=O)Cc4ccccc4)cc3)CC2)cc1	x	i	90*	6
Cc1cccc(C(=O)c2cnc3ccccc3c2-c2ccccc2)c1	x	-4	88*	-1
Fc1ccccc1Nc1n[nH]c(=S)s1	10*	i	-5	2
C/C(C=NNC(=O)c1cccnc1)=C\c1ccccc1	x	x	-11	-4
CCN1CC2C3C(=O)N(C)C(=O)C3[C@](CC)(C1=O)N2C(=O)c1ccc(Cl)cc1 (stereo not given in full)	x	x	2	4
Cc1ccc(CNC(=O)c2nnn(-c3cccc(C)c3)c2N)cc1	x	0	7	2
O=C1OC(c2ccccc2)(c2ccc3cc(O)ccc3c2)c2ccccc21 (stereo not given)	1	-2	93*	-18
C=CCn1c(Sc2ncc([N+](=O)[O-])s2)n[nH]c1=O	1	-1	89*	27
CCOc1ccc(/C=C/C(=O)c2cc(Br)ccc(=O)c2O)cc1	0	0	90*	84
COC(=O)c1ccc(C(=O)OC)c(NC(=O)N2c3ccccc3Sc3ccccc32)c1	1	-1	2	6
COc1ccc(S(=O)(=O)N(C)CC2Oc3c(NC(=O)NC4CCCCC4)cccc3C(=O)N(C(C)CO)CC2C)cc1 (stereo not given)	x	x	-2	5
SMILES	TcdB GH inh	Vc quorum ag	Sa ugtP lethal	Sa RN4220 lethal
CCCCC(=O)NC(=S)Nc1ccc(S(=O)(=O)N2CCCC2)cc1	x	0	94*	5
CCC(=O)N1CCN(c2cc3c(cc2F)c(=O)c(C(=O)O)cn3CC)CC1	-1	i	47	44
CN(C)CCCn1c(SCC(=O)Nc2nc(-c3cccc(Br)c3)cs2)nc2ccccc2c1=O	2	i	100*	101*
O=C(Nc1cc(C(F)(F)F)ccc1N1CCOCC1)c1ccc(F)cc1	x	3	-6	-20
COc1ccc(CCNc2c3ccccc3nc3ccccc23)cc1OC	0	1	93*	-3
Cc1[nH]c(-c2ccc(F)cc2)cc1C(=O)N1CCN(c2ccccc2)CC1	21*	0	-6	0
CC(=O)/C(N=Nc1cc2c(c([N+](=O)[O-])c1C)C(C)(C)CC2(C)C)=C(\C)O	2	0	89*	-3
CCCOc1cccc(C2C(C(=O)c3cc4ccccc4o3)=C(O)C(=O)N2c2cc(C)on2)c1 (stereo not given)	0	i	100*	100*
COc1ccc(-c2csc3ncnc(N4CCN(S(=O)(=O)c5ccc(C)cc5)CC4)c23)cc1	2	i	-12	2
CC(C)NC(=O)CSc1nccc(-c2cccs2)n1	2	-1	-2	-1
CCCCN(C)c1c(C)nc2ccc(C(=O)NCc3cccs3)cn12	18*	0	x	x
Nc1ccc(C(=O)c2ccc3c(c2)OCCO3)cc1N	14*	-1	-3	-1
COc1ccc(-c2ccc3c(c2)[C@H]2[C@H](CCN2C(=O)CN2CCOCC2)[C@@H](CO)N3)cc1	15*	x	x	x
CCN1CCN(Cc2ccc(NC(=O)c3ccc(C)c(NC(=O)C(=O)c4c[nH]c5ccccc45)c3)cc2C(F)(F)F)CC1	2	0	100*	101*
CCOC(=O)Nc1cc2c(cc1C(C)=O)OCO2	x	-6	11	4
CCn1cc(C(=O)O)c(=O)c2cc(F)c(N3CCN(C(=S)NC(=O)c4ccc(F)cc4)CC3)cc21	1	-4	84	86
Cc1cc(NCCCn2ccnc2)n2ncc(-c3ccc(Cl)cc3)c2n1	x	-1	91*	30
Cc1ccc2nc(-c3ccc4c(c3)OCCO4)cn2c1	26*	i	x	x
COc1cc(-c2n[nH]c(=S)n2/N=C/c2cccn2C)cc(OC)c1OC	11*	-1	x	x
Cc1cc(NN=Cc2c(O)ccc3ccccc23)nc(-c2ccccc2O)n1	x	x	98*	99*
COc1ccc(-c2ccc3c(c2)[C@H]2[C@H](CCN2C(=O)CN2CCOCC2)[C@H](CO)N3)cc1	-3	x	x	x
COc1ccc(C2C=C(C(=O)O)OC(OCc3ccc(CO)cc3)C2)cc1 (stereo not given)	x	x	-1	2
CCOc1ccc(S(=O)(=O)NCCC(=O)NCc2ccccn2)cc1	11*	i	3	3
Cc1nc(N)nc(-c2ccccc2O)n1	x	17*	-3	5
O=C(Nc1nc(-c2ccccc2)cs1)c1ccccc1NS(=O)(=O)c1ccc(F)cc1	x	0	95*	93*
SMILES	TcdB GH inh	Vc quorum ag	Sa ugtP lethal	Sa RN4220 lethal
COC(=O)C(O)(c1ccc(NC(=S)NC(=O)c2ccccc2)cc1)C(F)(F)F (stereo not given)	x	i	89*	-1
Cc1cc(C(=O)NN=Cc2ccc[nH]2)no1	x	x	9	7
COc1ccccc1N(CCC#N)C(=O)CSc1nnc2ccccn12	-3	1	3	0
CCOc1ccc(NS(=O)(=O)c2ccc(C(=O)NCC(c3ccco3)N3CCCCC3)cc2)cc1 (stereo not given)	1	-6	x	x
O=C(OCC(=O)N1CCCCC1)c1ccccc1SCC(=O)N1CCCCC1	16*	-3	5	13
O=C(COC(=O)c1ccccc1C(F)(F)F)NC(=O)NCc1ccco1	0	6	6	6
C#CCOCCOCCOCCNc1nc(N2CCOCC2)nc(N2CCN(C(=O)C(CCCCN)n3cc(C(N)C(C)CC)nn3)CC2)n1 (stereo not given)	x	x	1	6
CCCCCCCn1c2c(c(=N)c3ccccc31)CCC2	2	i	89*	25
